Reference: PMC4336329 (PLoS ONE, 2015)
The campaign covered roughly 310,000 compounds. About 14,000 (4.5%) showed an effect of 50% or more. The effect is printed as a negative number. The sample as a whole holds a higher share of strong results than the screen did.

These molecules were tested against human ether-à-go-go-related gene (hERG) potassium channel (human, UniProt Q12809) (assay: primary screen, population patch clamp on CHO cells stably expressing hERG; higher = less effect of the substance).
Sequence of human ether-à-go-go-related gene (hERG) potassium channel (Q12809 whole entry, looked up): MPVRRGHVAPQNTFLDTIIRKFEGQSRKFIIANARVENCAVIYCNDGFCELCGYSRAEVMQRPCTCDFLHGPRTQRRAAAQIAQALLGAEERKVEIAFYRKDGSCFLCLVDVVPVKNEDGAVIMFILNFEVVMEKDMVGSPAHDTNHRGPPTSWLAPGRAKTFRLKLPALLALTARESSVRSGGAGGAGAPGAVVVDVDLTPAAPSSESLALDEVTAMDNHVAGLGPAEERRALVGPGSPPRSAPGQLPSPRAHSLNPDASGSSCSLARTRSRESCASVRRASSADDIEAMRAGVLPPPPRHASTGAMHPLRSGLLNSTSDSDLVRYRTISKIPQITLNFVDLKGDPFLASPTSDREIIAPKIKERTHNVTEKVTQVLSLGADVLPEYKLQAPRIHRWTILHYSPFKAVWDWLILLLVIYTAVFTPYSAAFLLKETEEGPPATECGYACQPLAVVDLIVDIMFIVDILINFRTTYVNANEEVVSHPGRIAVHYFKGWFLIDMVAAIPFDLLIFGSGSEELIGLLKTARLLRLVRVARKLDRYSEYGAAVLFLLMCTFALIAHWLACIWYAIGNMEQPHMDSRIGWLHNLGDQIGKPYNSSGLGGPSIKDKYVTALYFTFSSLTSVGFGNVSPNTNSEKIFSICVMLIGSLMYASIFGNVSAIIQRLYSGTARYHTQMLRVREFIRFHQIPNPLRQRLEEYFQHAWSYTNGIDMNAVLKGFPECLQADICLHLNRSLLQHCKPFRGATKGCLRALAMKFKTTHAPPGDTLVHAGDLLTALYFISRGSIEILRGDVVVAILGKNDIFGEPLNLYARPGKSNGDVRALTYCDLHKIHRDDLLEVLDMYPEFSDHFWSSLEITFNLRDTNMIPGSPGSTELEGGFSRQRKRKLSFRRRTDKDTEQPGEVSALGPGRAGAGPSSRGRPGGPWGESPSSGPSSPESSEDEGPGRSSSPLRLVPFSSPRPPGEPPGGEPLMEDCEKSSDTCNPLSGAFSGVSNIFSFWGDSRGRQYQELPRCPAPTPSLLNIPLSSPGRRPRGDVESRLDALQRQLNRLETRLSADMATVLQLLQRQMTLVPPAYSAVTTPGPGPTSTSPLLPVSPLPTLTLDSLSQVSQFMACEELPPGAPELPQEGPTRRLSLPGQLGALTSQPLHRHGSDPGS
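Also: peak tail current of the secondary pulse compared with the same well before compound.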

SMILES	hERG current change (%, negative = inhibition) at 10uM
CCCCCCSc1ccc([C@@H]2[C@H]3C(=O)N(CC)C(=O)[C@H]3[C@]3(C(=O)OC)CCCN23)cc1.O=C(O)C(F)(F)F	-7.59%
Br.CC(=O)Nc1ccc(-c2csc(N/N=C\c3ccncc3)n2)cc1	4.43%
Cc1ccc(C(=O)c2c3ccccc3[n+]([O-])n2CCC(=O)O)cc1	14.4%
COc1ccc(CN(C(=O)c2ccco2)C2CC(C)N(C)CC2C)cc1 (stereo not drawn)	-53.4%
CCCc1ccc(OCC(O)CN2CCN(C(=O)OCC)CC2)cc1.Cl (stereo not drawn)	-52.2%
CN(C)S(=O)(=O)N1CCC(Oc2ccc(C(=O)NCCc3cscn3)cc2)CC1	0.0832%
CCn1cc2nc(SCC(=O)Nc3ccc(OC)cc3OC)n(Cc3ccc(OC)cc3)c(=O)c2n1	1.42%
Cc1ccc(C(=O)OCC(=O)Nc2ccc3[nH]c(=O)[nH]c3c2)cc1S(=O)(=O)N1CCOCC1	4.19%
O=C(/C=C\Nc1ccc2c(c1)OCO2)c1cccs1	17.6%
Cc1ccc(C(CC(=O)N2CCCCC2)c2ccccc2)c(O)c1C (stereo not drawn)	-22.1%
COc1ccc(Nc2cc(C)nc3ccccc23)cc1.Cl	-36.5%
CCCCCN(C(=O)CCC(=O)OCC(=O)c1ccc(C(C)CC)cc1)c1c(N)n(CCCC)c(=O)[nH]c1=O (stereo not drawn)	8.1%
Cc1ccc2[nH]c3c(c2c1)CN(C)CC3.Cl	-5.01%
COCCCNCC(O)COc1cccc2[nH]c(C)cc12 (stereo not drawn)	10%
CC(C)Oc1ccc(C(=O)NCC(=O)N2CCN(S(=O)(=O)/C=C/c3ccccc3)CC2)cc1	-67.6%
O=C(NCc1ccccc1)c1ccc(CS(=O)Cc2ccc(Cl)cc2)o1 (stereo not drawn)	-62.5%
CCN(CC)C(=O)C1CCCN(C(=O)Nc2ccc(NC(=O)N3CCCC(C(=O)N(CC)CC)C3)cc2)C1 (stereo not drawn)	-11.5%
COc1ccc(-n2nc(C(=O)NCC(=O)N(C)Cc3ccccc3)c3ccccc3c2=O)cc1	-8.21%
COCCNc1nc(SC)nc2sc3c(c12)CCN(C)C3	-71.2%
CC1CC(C)CN(C(=O)CCCn2c(=O)c3cccn3c3cccnc32)C1 (stereo not drawn)	-11%
Cc1cc(C(=O)OCC(=O)NCCc2ccccc2)c2ccccc2n1	-17.7%
N#Cc1cc2c(nc1SCC(=O)Nc1cc(Cl)ccc1Cl)C1CCN2CC1	-51.7%

SMILES	hERG current change (%, negative = inhibition) at 10uM
CC(C)Oc1cccc(-c2nnc(SCC(=O)Nc3ccc4c(c3)OCCO4)n2N)c1	-8.81%
O=C(Nc1cccc(S(=O)(=O)N2CCCCC2)c1)C1CCN(C(=O)c2ccc(Cl)cc2)CC1	-31.7%
O=C(NC1CCCC1)c1cc2c(=O)n3ccccc3nc2s1	-9.33%
CC(C)(C)c1ccc(C(=O)N2CCC(=O)N(C(CO)Cc3ccccc3)CC2)cc1 (stereo not drawn)	-16.7%
O=C(CSc1ccc2nnc(-c3ccncc3)n2n1)Nc1ccc2c(c1)OCO2	7.8%
CC(C)CCNC(=O)CN(Cc1ccccc1)C(=O)CCC(=O)Nc1ccccn1	-19.7%
COc1ccc(-c2nnnn2C(C)C)cc1	-0.893%
COc1cccc(-n2c(SCC(=O)NCc3cccs3)nc3ccccc3c2=O)c1	-2.74%
Cc1oc(-c2ccc(Cl)cc2)nc1CS(=O)CC(=O)NCCN1CCCCCC1 (stereo not drawn)	-39.4%
COc1ccc(CN2CCC(CO)(Cc3cccc(C(F)(F)F)c3)CC2)cc1Cn1cccn1	-75.7%
COc1c2ccccc2nc2ccccc12	13.3%
C=CCN1CCN(C(=O)c2oc3ccccc3c2C)CC1	-0.434%
Clc1ccc(-c2nnc3n2CCCS3)cc1	6.34%
COc1ccc(/C=N\NC(=O)c2ccc(-c3ccccc3)cc2)cc1COC(C)=O	-0.748%
CC(O)[C@@H](C(=O)N1CCNCC1)n1cc(CCCCN)nn1.Cl (stereo partly drawn)	14.3%
O=C(COc1ccccc1)NCCc1nc2ccccc2[nH]1	-6.21%
CCOc1ccc(CCNC(=O)c2cccc(C#N)c2)cc1OCC	-6.55%
CCCCOC(=O)Nc1cc(Cl)ccc1C	1.24%
CCOC(=O)c1c(C)n(CC(O)CN2CCOCC2)c2cc(Br)c(OC)cc12.Cl (stereo not drawn)	-24%
CSc1nnc([C@@H](NC(=O)OC(C)(C)C)C(C)C)o1	-13.6%
Cc1ccc(NC(=O)N2CCN(C/C=C/c3ccccc3)CC2)cc1	-44.6%
CCOc1cc(/C=C2/C(=N)N3C(=NC2=O)SN=C3S(=O)(=O)C(C)C)ccc1OC(=O)c1ccco1	3.02%

SMILES	hERG current change (%, negative = inhibition) at 10uM
COc1ccccc1N1CCN(C2CC(=O)N(c3ccc(F)cc3)C2=O)CC1 (stereo not drawn)	0.313%
CN(C)CCCN=Cc1c(-c2ccccc2)[nH]n(-c2nc3ccccc3s2)c1=O	-71%
Cc1ccc(C(=O)C2CCN(CC(=O)Nc3ccc(N(C)C)cc3)CC2)cc1	-36.4%
CCCNC(=O)[C@H]1N2C(=O)c3c(ccc(OC)c3OC)C2SC1(C)C (stereo partly drawn)	16.4%
CC(C)(C)NC(=O)CN1C(=O)/C(=C/c2ccccc2)SC1=S	10%
CCOC(=O)C1CCCN(c2nc3ccccc3nc2C(C#N)C(=O)OC(C)C)C1 (stereo not drawn)	8.39%
O=C(NCc1nc2ccccc2[nH]1)c1ccc([N+](=O)[O-])cc1	-38.5%
OCC1(Cc2ccc(F)cc2)CCCN(CCCC(F)(F)F)C1 (stereo not drawn)	-22.3%
Cc1c(C=O)c2ccccc2n1CC(=O)NCc1ccc2c(c1)OCO2	21.8%
CCOC(=O)C1CCN(S(=O)(=O)c2ccc3c(c2)CC(=O)N3C)CC1	-22%
O=C(O)C(=O)O.O=S(=O)(c1ccc(Cl)cc1)N1CCC(N2CCOCC2)CC1	-11.5%
COc1cc(C(=O)N/N=C(\C)Cn2nc([N+](=O)[O-])cc2C)ccc1O	-21.1%
COc1ccccc1CNC(=O)Cn1nnc(-c2ccncc2)n1	1.05%
COc1cccc(NC(=S)N(CCCN2CCCC2)Cc2ccco2)c1	-46.3%
C/C(=N\N1CCCCC1)c1c(O)[nH]c(=O)[nH]c1=O	-11%
Cc1cccc(N2CCN(C3=NC(=O)C(Cc4ccccc4)S3)CC2)c1 (stereo not drawn)	-30.7%
Cc1cccc(-n2cc(CNCCc3nc(C)cc(C)n3)c(-c3cccc(F)c3)n2)c1	-67.9%
O=C(COC(=O)c1ccccc1C(=O)N1CCN(c2ccccc2)CC1)Nc1ccccc1	-25.8%
O=C(Nc1ccccc1)c1ccc[n+](Cc2ccc([N+](=O)[O-])cc2)c1.[Br-]	-4.25%
Cc1ccc(C(CC(=O)N2CCNCC2)c2ccccc2)c(O)c1C (stereo not drawn)	-63.8%
Cc1c[nH]c2cccc(OCC(CNC(C)(C)C)OC(=O)c3ccccc3)c12.Cl (stereo not drawn)	1.02%
CCc1nc(NCCN2CCOCC2)c2oc3ccccc3c2n1.Cl	-28.2%

SMILES	hERG current change (%, negative = inhibition) at 10uM
Cc1nc2cc(NC(=O)c3ccc([N+](=O)[O-])s3)ccc2s1	-9.99%
Cc1cnc([N+](=O)[O-])n1CCOC(=O)c1cccc(F)c1	-3.45%
O=C(NCC1CCCO1)c1ccc2ccccc2n1 (stereo not drawn)	-3.04%
Cc1cc(N2CCN(C)CC2)n2nc(-c3ccc(Cl)cc3)nc2n1	-77.3%
O=C(NC(=S)NC1CCS(=O)(=O)C1)c1ccccc1 (stereo not drawn)	14.6%
CCCN(CCC)CCCNC(=O)Cn1cnc2sc(C)c(S(=O)(=O)N3CCCCC3)c2c1=O	9.2%
Cc1nc2ncnn2c(N2CCN(C(c3ccccc3)c3ccccc3)CC2)c1C	-47.7%
Cc1cccc(NC(=S)NCc2ccc3c(c2)cc(C)n3C)c1C	-9.2%
Cc1ccc(NCC(=O)N/N=C/c2c[nH]c3ccccc23)cc1	11.4%
CCOc1cc(N2CCOCC2)c(OCC)cc1NC(=O)CN1C(=O)NC2(CCCCCCC2)C1=O	-63%
OC[C@H]1O[C@@H](n2cnc3c(NC4CCCC4)ncnc32)[C@H](O)[C@@H]1O	10.4%
Cc1ccc(Cl)cc1N1CCN(C(=O)c2cc3c(=O)[nH]c4ccccc4c3n2C)CC1	8.91%
O=C(CS(=O)(=O)c1ccccc1)N1CCN(c2ccccc2)CC1	2.36%
Cc1ccc(N2C(=O)C(NC(=O)c3ccccc3)(C(F)(F)F)C3=C2CC(C)(C)CC3=O)cc1 (stereo not drawn)	7.2%
O=C(c1c[nH]c2ccccc12)N1CCOCC1	8.48%
COc1ccc(NC(=O)CN2CCN(CC(=O)Nc3ccc(OC)c(OC)c3)CC2)cc1	-74.6%
CCOC(=O)C1CCN(CCC(=O)Nc2ccc(Br)cc2)CC1	-63.5%
CC1(C)Cc2c(cnn2-c2cccc(F)c2)C(NC(=O)c2csnn2)C1 (stereo not drawn)	-78.3%
COCCCn1c(C(=O)N2CCOCC2)cc2c(=O)n3ccccc3nc21	2.75%
COc1cccc(-c2ccc(NC(=O)C3CCCN(Cc4cnn(C)c4)C3)cc2)c1 (stereo not drawn)	-37%
CC1Cc2ccccc2N1C(=S)NC(=O)c1ccco1 (stereo not drawn)	16.2%
